Screening data from PubChem.
B2AR arrestin – qHTS assay of beta-arrestin-biased ligands of beta2-adrenergic receptor. Beta-2 adrenergic receptor (Homo sapiens), P07550. hit rate 0.02% among 330,000. Potency, µM (doses to about 46.1 µM), inactives show at the top dose activation, actives largely listed as activators. beta-arrestin recruitment to beta2AR, cell-based reporter;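 note: potency is the fitted concentration of half-maximal effect; 0% = DMSO controls and full agonism = EC100 isoproterenol or metaproterenol; nearly all actives have a fitted effect of over 65% in size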
D3 ag – qHTS of D3 Dopamine Receptor Agonist: qHTS. AID 652048, 2013. max activation, %. D(3) dopamine receptor (Homo sapiens), P35462. D3R DiscoveRx beta-arrestin cells, luminescence, 90 min. hit rate 0.58% among 410,000; in the data active = max activation above about 30%; note: 0% is about no effect
Target sequence (P35462 whole entry, looked up): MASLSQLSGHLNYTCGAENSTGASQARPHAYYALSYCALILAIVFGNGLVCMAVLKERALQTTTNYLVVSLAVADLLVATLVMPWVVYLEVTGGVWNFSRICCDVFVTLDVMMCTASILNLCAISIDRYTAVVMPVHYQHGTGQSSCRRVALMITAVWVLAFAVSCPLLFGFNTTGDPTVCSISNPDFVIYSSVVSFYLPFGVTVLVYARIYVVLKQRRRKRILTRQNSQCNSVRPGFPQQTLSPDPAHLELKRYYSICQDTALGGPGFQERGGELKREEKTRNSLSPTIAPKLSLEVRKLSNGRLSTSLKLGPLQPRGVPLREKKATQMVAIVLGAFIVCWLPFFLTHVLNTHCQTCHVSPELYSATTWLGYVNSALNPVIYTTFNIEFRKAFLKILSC
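Agonist mode: compounds and dopamine controls were applied to plated cells for 90 min at 37 degrees C after an overnight attachment at 1500 cells/well. Luminescent read-out followed 30 - 60 minutes at room temperature with DiscoveRx detection reagent.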
RGS4 inhibitor – Inhibitors of Regulator of G Protein Signaling (RGS) 4: qHTS; Regulator of G-protein signaling 4 (Homo sapiens), P49798; Potency, µM (highest dose often 114 µM), for inactives: at the top dose activity change, negative = inhibition, hits mostly inhibitors; Transcreener GDP fluorescence polarization, RGS4-accelerated GTP hydrolysis; hit rate 0.039% among 390,000; AID 504845, 2011; note: potency is the fitted concentration of half-maximal effect; % is set by controls: 0 for no effect and ±100 for the full control effect; nearly all actives have a fitted effect of over 75% in size
Target sequence (P49798 whole entry, looked up): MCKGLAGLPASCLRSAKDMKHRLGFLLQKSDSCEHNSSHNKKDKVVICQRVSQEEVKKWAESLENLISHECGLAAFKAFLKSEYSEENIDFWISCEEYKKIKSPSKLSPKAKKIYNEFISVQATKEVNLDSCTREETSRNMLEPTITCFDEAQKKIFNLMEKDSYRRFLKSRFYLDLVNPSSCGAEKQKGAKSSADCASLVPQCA
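MLSMR compounds (23 nl, pin-transferred) preincubated 10 min at room temperature with a 500nM (2x) first reagent, then RGS4 at 900nM (2x) plus Transcreener GDP mix added; fluorescence polarization (620/688 nm) read before and after 90 min at 30 °C.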
BRCA1 expr up – qHTS Assay to Identify Small Molecule Activators of BRCA1 Expression; MCF7-BRCA1-FFLuc reporter, luminescence, 48 h; response scale: scaled: vehicle 0%, 10 µM genistein 100%; Potency, µM (highest dose often 46.1 µM), inactives show at the top dose activation, most hits filed as activators; hit rate 1.1% among 380,000; AID 624202, 2012; note: potency is the fitted concentration of half-maximal effect; nearly all actives have a fitted effect of over 80% in size
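Reporter cells (MCF7, BRCA1 promoter-firefly luciferase) received library compounds across a concentration series for 48 h. End-point luminescence was measured and concentration-effect curves derived after normalization.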
PTHR1 agonist – qHTS for PTHR1 Agonists: Primary Screen; HEK293 GP2 PTHR1 cells, GloSensor cAMP luminescence, 1 h; Potency, µM (series often up to 115 µM), for the others: top-dose activation, most hits filed as activators; hit rate 0.075% among 410,000; AID 743266, 2014; note: potency is the fitted concentration of half-maximal effect; nearly all actives have a fitted effect of over 55% in size
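HEK-293-derived GP2 cells expressing PTHR1 and a GloSensor cAMP reporter, 3,000/well, plated overnight, given luciferin plus IBMX (each 0.5 mM as added) for 1 h at 37 °C, then compound for 1 h at 37 °C. Luminescence was read after 15 min at room temperature.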
D3 antag – qHTS of D3 Dopamine Receptor Antagonist: qHTS | D3R cells, DiscoveRx beta-arrestin luminescence, antagonist mode; hits give low values | hit rate 2.5% among 360,000 | AID 652054, 2013 | D(3) dopamine receptor (Homo sapiens), P35462 | max response, negative = inhibition, %; in the data active = max response below about -50%; inconclusive = no clear call, values can overlap the other calls; note: % is set by controls: 0 for no effect and ±100 for the full control effect
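Cells expressing the human receptor were seeded at 1500 cells/well, incubated overnight at 37 degrees C in 5% CO2, then exposed to library compounds with dopamine controls for 90 minutes at 37 degrees C before luminescent detection.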
An asterisk follows results filed as active; i = inactive; ? = inconclusive; . = no result shown; [ ] = dose if it differs, or a comment. Only some compounds are listed: those with a hit (about 3.7% of all), similar ones and a draw of the others. Unless noted, calls come from the whole dose curve; as a rule, active = well fitted curve in the direction sought with a large enough effect; inconclusive = small, poorly fitted or top-dose-only effect, or another doubt; inactive = no such curve, though single readings can be large; an effect the other way counts as inactive or inconclusive.

SMILES	B2AR arrestin	D3 ag	RGS4 inhibitor	BRCA1 expr up	PTHR1 agonist	D3 antag
CC(CN1CCNCC1)(NS(=O)(=O)c1ccccc1)c1ccccc1 (stereo unspecified)	-0.7%	-17.0	1.5%	-61.0%	9.5%[57.5 µM]	-71.4*
COC(=O)c1ccccc1NC(=O)c1nc(S(=O)(=O)Cc2ccccc2)ncc1Cl	-1.0%	-0.8	-31.8%	-3.3%	-55.2%	-77.4*
CN1CCN(C(=S)NC(=O)c2ccc(Cl)cc2)CC1	0.7%	-7.9	-29.3%	-18.1%	-4.0%	6.4
CCCCNc1c(-c2ccc(OC)c(SC3CCCCC3)c2)nc2cc(C)ccn12	-0.9%	9.7	7.2%	-73.7%	-89.9%	55.7
CCCN1CCC(=O)N([C@H](COc2ccccc2)CC(C)C)CC1	0.4%	-39.1	11.5%	-1.3%	10.6%	-57.6*
Cc1cccc(NS(=O)(=O)c2cccc(C(=O)NCC(C)(C)N3CCOCC3)c2)c1	-0.6%	6.7	?	-21.6%	-78.2%	-81.0*
CCOC(=O)C1CCN(Cc2ccc(Cl)c(Cl)c2)CC1	0.2%	-37.7	-10.7%	26.5%	i	-85.0*
COc1cccc(CNc2nc3ccccc3n2C)c1O	-1.1%	-15.8	-5.7%	?	-11.3%	-56.7*
O=C(CNC(=O)C(c1ccccc1)c1ccccc1)N/N=C\c1cccc(O)c1	14.9%	2.9	32.8%	0.0%	-3.3%	1.5
CCc1nc2c(OCCC3CCCCC3)cccn2c1N(C)C(=O)C1CC1	.	-19.7	.	-18.1%	-8.9%	-66.0*
COc1ccc(NC(=O)c2cn(CC(C)C)c(=O)c3cc(OC)c(OC)cc23)cc1Cl	.	4.8	4.5%	0.1%	-4.4%	.
Cn1c(C(=O)NCCCN2CCN(c3ccccc3F)CC2)cc2c(=O)n(C)c3ccccc3c21	0.0%	-0.9	-15.2%	0.0%	-4.6%	-73.1*
Clc1ccc(CSc2nnc3ccccn23)c(Cl)c1	-0.7%	3.0	-12.4%	10µM*	i	1.3
CCc1ccccc1NC(=O)c1ccc(-c2csc(C)n2)cc1	0.4%	-1.7	-1.0%	3.55µM*	i	18.5
Cc1cnc(NS(=O)(=O)c2ccc(N)cc2)nc1-c1ccccc1O	.	1.0	.	8.7%	-9.2%	0.2
Cn1c(=O)c2c(-c3ccccc3)n(-c3ccccc3Br)cc2n(C)c1=O	.	-5.4	.	-40.0%	-14.4%	1.7
CCCC(NC(=O)C(C)N1CCN(S(=O)(=O)c2ccccc2)CC1)c1ccccc1 (stereo unspecified)	-0.6%	2.7	-4.7%	-20.9%	-39.3%	5.1
CCOC(=O)C1CCCN(CCC(C)c2ccccc2)C1 (stereo unspecified)	0.0%	-28.0	-20.9%	8.0%	i	-60.9*
CN(C)c1ccc(NC(=O)CC(NCc2cccnc2)C(=O)O)cc1 (stereo unspecified)	.	4.3	-10.7%	.	i	.
O=S(=O)(Cc1ccc(Cl)cc1)NCc1cccnc1	0.4%	-14.0	-12.9%	1.0%	i	5.9
CCOC(=O)CN(C(=O)COC(=O)C1(c2ccccc2)CC1)c1ccc(F)cc1	-1.5%	-6.4	-10.5%	1.0%	i	-27.9
O=C(OCc1cn([C@@H]2C[C@H](c3ccccc3)N(C(=O)c3cccs3)C[C@H]2O)nn1)c1ccccc1	.	-7.6	.	-24.6%	-50.4%	0.0
CCc1ccc(C2c3[nH]c4ccccc4c3CCN2C(=O)CNC(N)=O)cc1 (stereo unspecified)	0.0%	-0.9	-7.3%	-37.3%	-12.7%	-19.3
Clc1ccc(CN2CCCCCCC2)cc1Cl	0.0%	-1.0	-16.2%	-29.3%	-3.9%	-90.5*
CC(C)N(C(=O)[C@H]1C[C@H](CC(=O)NCC23CC4CC(CC(C4)C2)C3)C(=O)N2CCc3c([nH]c4ccc(Cl)cc34)[C@]12C)C(C)C	-0.1%	37.4*	5.5%	-37.4%	i	3.5
SMILES	B2AR arrestin	D3 ag	RGS4 inhibitor	BRCA1 expr up	PTHR1 agonist	D3 antag
Nc1nc(-c2ccc(Cl)cc2)c(N=Nc2ccc(S(=O)(=O)N3CCOCC3)cc2)s1	0.0%	-0.4	5.8%	-46.2%	-12.1%	-53.6*
O=C(NCCN1CCN(C(=O)c2cccs2)CC1)C(=O)Nc1ccc(Br)cc1	-0.1%	-0.5	15.5%	-34.8%	-22.9%[57.5 µM]	-25.4
CCOC(=O)c1sc2nc(C)nc(NCCc3ccccn3)c2c1C	-0.2%	4.8	-2.0%	-15.2%	-34.6%	-2.1
c1csc(-c2nn3c(C4COc5ccccc5O4)nnc3s2)c1 (stereo unspecified)	0.4%	4.0	?	26.8%	-17.8%	-11.2
Cc1ccc(-c2csc(NC(=O)COC(=O)c3cccc(S(=O)(=O)N4CCOCC4)c3)n2)cc1	0.3%	-4.7	12.8%[56.9 µM]	5.01µM*	-16.9%[57.5 µM]	20.0
CC(=O)c1ccc(NC(=O)CCc2c(C)nn(-c3ccc(N4CCCCC4)nn3)c2C)cc1	.	-4.4	-17.6%	.	-18.4%	.
CCOc1cc(C#N)c(NC(=O)c2ccc(OC)c(S(=O)(=O)N3CCCCC3)c2)cc1OCC	.	7.2	22.9%	.	i	.
COc1cc(NC(=O)COC(=O)CCOc2ccc(C)cc2)cc(OC)c1	0.2%	3.3	-13.8%	-18.5%	i	23.4
O=C(NCC1CCCO1)c1ccc2c(=O)n(CC3CCCO3)c(SCC(=O)N3CCCC3)nc2c1 (stereo unspecified)	-0.2%	1.1	-36.6%	-40.3%	10.8%	-7.1
CN(CCNC(=O)c1ccc(/C=N/O)nc1)Cc1ccccc1	-0.9%	-30.9	10.9%	-21.1%	7.2%	-75.6*
Cc1ccccc1OCCC(=O)N1CCN(S(=O)(=O)c2ccc(Cl)cc2)CC1	-0.1%	5.1	-15.7%	-20.2%	-28.2%	11.2
COc1ccc(Br)cc1CNC(=O)CN1C(=O)CCCc2ccccc21	.	-13.5	7.8%	.	-6.3%	.
CC(C)=CCc1cc([C@@H]2CC(=O)c3ccc(O)c(CC=C(C)C)c3O2)ccc1O	.	31.5*	-18.6%	-51.1%	-30.5%	56.3
COC(=O)c1[nH]c2cc(OC)ccc2c1NC(=O)CCN1CCCC(C)(C)C1	0.1%	-63.3	22.5%	-0.7%	10.1%[57.5 µM]	-56.1*
CCS(=O)(=O)c1nc(S(=O)(=O)c2ccc(C)cc2)c(N2CCN(CCO)CC2)s1	0.2%	-12.8	-5.0%[56.9 µM]	-25.7%	i	-18.1
COC(=O)C1CCN(Cc2cn(-c3ccccc3)nc2-c2ccc3c(c2)OCO3)CC1	-0.5%	-2.3	-13.3%	-2.4%	i	-69.0*
COc1ccc(CC(N)c2csc(NC(=O)Nc3ccccc3Cc3ccccc3)n2)cc1 (stereo unspecified)	.	-11.9	.	-8.6%	-7.3%	?
Cc1ccc(C(=O)N2CCN(CCNC(=O)C(=O)NCc3ccc(Cl)cc3)CC2)cc1	0.4%	-19.7	26.6%	-3.9%	-2.8%	-77.6*
COc1cc(NCCCC(C)N)c2ncccc2c1 (stereo unspecified)	0.0%	-10.2	-40.6%	-105.2%	-19.0%[57.5 µM]	-54.1*
